The record followed here is PubChem BioAssay AID2685 (National Center for Advancing Translational Sciences (NCATS), 2010).

Structures are written as SMILES. In all, about 320,000 compounds went through this assay and about 2,100 (0.66%) were called active. About 53% were inconclusive and are not listed. The call rests on the fitted dose curve; in most records, active means well fitted inhibition curve with a large enough effect in the signal ratio, with a control signal flat (not every such curve was filed as active); inconclusive means small, poorly fitted or top-dose-only effect, or effect the other way, or a change in a side signal; inactive means flat fitted curve, though single readings scatter; the % refers to the signal ratio. For the sample, actives were picked, then their nearest neighbours and some compounds at random.
Potency means the concentration at half of the fitted maximal effect.

The nature of this experiment: qHTS Assay for Lipid Storage Modulators in Drosophila S3 Cells.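 On cell number change: cells counted by Cell Tracker Red CMTPX staining in the red channel.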 On lipid storage change, negative = inhibition: on the % scale 0 is the no-effect control and ±100 the full control effect. Particulars: BODIPY lipid droplet fluorescence, 18-24 h, cells fed with added oleic acid; cell number change: measured here: cell count max response; series mostly up to 46.1 µM; lipid storage change, negative = inhibition: at the top concentration. In a few lines:
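Drosophila S3 cells got compounds at several concentrations plus oleic acid (400 uM solution). Laser-scanning cytometry with 488 nm excitation read lipid droplets at 500-530 nm and cells at 575-640 nm. Percent activity was relative to 20 uM Triacsin C.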
In general terms: qHTS replaces the single test concentration by a dilution series.
Turning to `COc1ccc(N(CC(=O)N2CCN(Cc3ccc4c(c3)OCO4)CC2)S(C)(=O)=O)cc1OC`, the outcome was inactive and the cell number change is 14.4%.

Consider `COc1ccc(OC)c(S(=O)(=O)N2CCCC(C(=O)N3CCC(C(N)=O)CC3)C2)c1` (stereo unspecified), for which the result was inactive.

`Clc1ccc(C2=CSC3=Nc4cccc5cccc(c45)N23)cc1`: the Potency was 0.13 µM (active) and the cell number change was found to be -10.2%.

Consider `CCSc1nnc(NC(=O)Nc2cccc(C)c2)s1`, for which the “lipid storage change, negative = inhibition” value is -12.7% (inactive) and the cell number change came to 17%.

As for `Cc1cccc(C)c1NC(=S)NN1CCN(C)CC1`, the Potency was 23.1 µM (active) and the cell number change came to -31.3%.

As for `CSc1ccc(C2C(C(=O)c3ccco3)=C(O)C(=O)N2c2nnc(SC)s2)cc1` (stereo unspecified), the Potency was 7.31 µM (active) and the cell number change was determined as -24.7%.

With `O=C(COC(=O)c1cccc(S(=O)(=O)N2CCOCC2)c1)Nc1ncc(C(F)(F)F)cc1Cl`, the Potency is 23.1 µM (active) and the cell number change was determined as -11.5%.

Regarding `c1ccc(CCNc2nc3ccccc3n3nnnc23)cc1`, the call was inactive and the cell number change was -15.6%.

As for `Cc1cc(C)c(OCC(O)CNC(C)(C)C)c(C)c1` (stereo unspecified), the “lipid storage change, negative = inhibition” value was -0.87% (inactive) and the cell number change was 1.51%.

For the compound `COc1ccc(/C=C2/SC(=O)N(CCNC(=O)C3COc4ccccc4O3)C2=O)cc1` (stereo unspecified), the “lipid storage change, negative = inhibition” value was 7.79% (inactive) and the cell number change amounted to -11.7%.

Turning to `CC1(C)Cc2c(cnn2-c2ccc(F)cc2)C(NC(=O)c2ccoc2)C1` (stereo unspecified), the “lipid storage change, negative = inhibition” value is 22% (inactive) and the cell number change was 6.57%.

As for `COC(=O)c1c(NC(=O)C2CC2)sc2c1CCN(C(C)=O)C2`, the result was inactive.

For the compound `CCOc1ccccc1OCCCC(=O)Nc1nc2ccccc2[nH]1`, the result was inactive.

On to `CSCCC(=O)NC1CC(C)(C)Cc2c1cnn2-c1ccccc1C` (stereo unspecified), for which the call was inactive and the cell number change worked out at 13.5%.

For the compound `O=C(CCN1C(=O)COc2ccccc21)N1CCN(c2ccccc2)CC1`, the “lipid storage change, negative = inhibition” value is -3.53% (inactive) and the cell number change is 0.131%.

Regarding `COc1ccc(/C=C2\SC(=S)N(CC(=O)NC3CCS(=O)(=O)C3)C2=O)cc1` (stereo unspecified), the call was inactive and the cell number change was determined as 5.36%.

`CC12CN(C(=O)c3ccc(Cl)cc3)C3(C#N)CC1CCC23C` (stereo unspecified): the result was inactive.

As to `CC(OC(=O)C1=Cc2ccccc2OC1)C(=O)NCc1ccco1` (stereo unspecified), the “lipid storage change, negative = inhibition” value was -14.3% (inactive).

On to `Cc1cccc(C(=O)Nc2ccc(O)cc2)c1`, for which the “lipid storage change, negative = inhibition” value was -0.178% (inactive) and the cell number change was 4.55%.

On to `Cc1ccc2nc(NC(=O)CSc3nnc(C)c(=O)n3N)sc2c1`, for which the “lipid storage change, negative = inhibition” value is -29.4% (inactive) and the cell number change stood at 0.333%.

Regarding `O=C(Nc1ccc(Cl)cc1)Nc1ccon1`, the “lipid storage change, negative = inhibition” value was -1.42% (inactive) and the cell number change came out at 28.2%.

Regarding `O=C(CSc1nnnn1-c1ccc2c(c1)OCCO2)N1CCN(C(=O)c2ccco2)CC1`, the “lipid storage change, negative = inhibition” value is 1.65% (inactive) and the cell number change came to -0.608%.

Turning to `O=C1NC(N2CCOCC2)=N/C1=C/c1ccc2c(c1)OCO2`, the call was inactive.

For `CN1CCN(S(=O)(=O)c2ccc(Nc3cccc(Cl)c3)c([N+](=O)[O-])c2)CC1`, the “lipid storage change, negative = inhibition” value is 10.8% (inactive) and the cell number change was 8.16%.

As for `O=C(NCC1CCN(C(=O)c2ccc([N+](=O)[O-])cc2)CC1)C(=O)Nc1ccccc1`, the “lipid storage change, negative = inhibition” value is -6.82% (inactive) and the cell number change is -0.701%.

`CC(=O)NNC(=O)c1[nH]c2ccc(Cl)cc2c1-c1ccccc1`: the “lipid storage change, negative = inhibition” value was 24.7% (inactive) and the cell number change is 19.7%.

In the case of `Cc1ccc2nsnc2c1NC(=O)c1ccc([N+](=O)[O-])o1`, the Potency is 18.4 µM (active) and the cell number change worked out at 0.87%.

Turning to `O=C(c1cc2n(n1)C(C(F)(F)F)CC(c1ccc(Cl)cc1)N2)N1CCCC1` (stereo unspecified), the compound was called inactive.

`O=C(CCCN1C(=O)S/C(=C/c2ccccc2)C1=S)Nc1ccc(C(=O)O)cc1`: the “lipid storage change, negative = inhibition” value was -1.46% (inactive) and the cell number change was 10.3%.

On to `COCCNC(=O)C1CCN(S(=O)(=O)c2ccccc2)CC1`, for which the “lipid storage change, negative = inhibition” value was -7.72% (inactive) and the cell number change was found to be -5.9%.

For `CC(=O)c1sc(NC(=O)c2cc(=O)c3ccccc3o2)nc1C`, the “lipid storage change, negative = inhibition” value was -6.15% (inactive) and the cell number change was -11.4%.

Regarding `CCc1ccccc1NC(=O)CSc1nnc(Cn2cnc3ccccc32)o1`, the outcome was inactive and the cell number change stood at -13.9%.

As for `CC(=O)NCCC(=O)Nc1ncc(S(=O)(=O)c2ccc([N+](=O)[O-])cc2)s1`, the call was inactive and the cell number change was found to be 18.8%.

On to `COc1cccc(NC(=O)CN(C)C(=O)CSc2nc(C)cc(C)n2)c1`, for which the call was inactive and the cell number change turned out to be 1.93%.

Regarding `CCN(c1ccccc1)S(=O)(=O)c1cc2c(cc1C)n(C)c(=O)c(=O)n2C`, the Potency was 8.2 µM (active) and the cell number change was determined as -9.51%.

On to `O=C1CCc2cc(S(=O)(=O)NC3CCCCC3)cc3c2N1CC3`, for which the outcome is “inactive [at 0.0737 µM]”.

For `COc1cccc(N2C(=NC(=O)C3CCCCC3)SC3CS(=O)(=O)CC32)c1` (stereo unspecified), the result was inactive and the cell number change worked out at -4.58%.

Consider `Cc1ccc2nc(SCC(=O)N(C)C3CCS(=O)(=O)C3)[nH]c2c1` (stereo unspecified), for which the Potency is 1.16 µM (active) and the cell number change came out at 7.53%.

For the compound `Cc1cc(C)c2nc(N3CCCC(C(=O)NCCN4CCOCC4)C3)sc2c1` (stereo unspecified), the “lipid storage change, negative = inhibition” value is 8.41% (inactive) and the cell number change was -0.96%.

Regarding `COC(=O)c1ccc(CNC(=O)CNC(=O)c2sc3ccccc3c2Cl)cc1`, the “lipid storage change, negative = inhibition” value was 5.59% (inactive) and the cell number change was 3.22%.

On to `CCOC(=O)c1c(-c2ccccc2)csc1NC(=O)CSc1nc(N)cc(N)n1`, for which the “lipid storage change, negative = inhibition” value was 13.1% (inactive) and the cell number change is 11.6%.

As for `COC(=O)CCCC1=CC2=CC(=O)C(C)(OC(=O)c3cccs3)C(=O)C2=CN1c1ccc(OC)cc1` (stereo unspecified), the “lipid storage change, negative = inhibition” value is 5.26% (inactive).

Regarding `O=[N+]([O-])c1cnc2ccccc2c1`, the “lipid storage change, negative = inhibition” value was 2.15% (inactive) and the cell number change was determined as 16.2%.

Consider `COc1cc(C(=O)Nc2cccc(-c3nc4ccccc4o3)c2C)cc(OC)c1OC`, for which the “lipid storage change, negative = inhibition” value is 8.65% (inactive) and the cell number change worked out at -6.82%.

`COc1ccc(C2CC(c3ccc(Br)cc3)=NN2C(=O)CSC2=NCCS2)cc1` (stereo unspecified): the “lipid storage change, negative = inhibition” value was 2.73% (inactive) and the cell number change was -2.75%.
